# Compounds with a hit are over-represented: about 8.1% of the library has one in this group of screens.
# PD-1 reversal: activators reversing PD-1 mediated T-cell inhibition; AID 2316; activation, % (test concentration not listed); 29,000 tested, under 10 active; primary human CD4 T cells, PD-L1 beads, CellTiter-Glo 96 h; call rule not given here;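 note: 0% = median vehicle wells and 100% = positive control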
# NOMO-1 viab: STK33 inhibitor candidate reducing NOMO-1 cell viability | inhibition, % (test concentration not listed) | 37,000 tested, 7.5% active | NOMO-1 AML viability, CellTiter-Glo luminescence, 72 h | AID 2330; in the data active = inhibition above about 80%
# MITF inhib: inhibitors of MITF; TRPM1 promoter luciferase, luminescence, 24 h; inhibition, % (no concentration beside the values); 37,000 tested, 0.28% active; AID 2240; in the data active = inhibition above about 85%;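 note: human melanocyte line stably carrying TRPM1 promoter luciferase reporter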
# Shh pathway inh: blocks Sonic Hedgehog signaling. Shh-LIGHT2 Gli-luciferase reporter, 30 h. inhibition, % (no concentration beside the values). 22,000 tested, 2.1% active;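 active = mean inhibition across valid replicates above about 65%, limit read from the data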;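 note: pathway switched on by Shh-conditioned medium diluted 1 in 25 in low serum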
# The depositor's hits bear a star; x = no result given; ! = not active in a repeat.
SMILES,PD-1 reversal,NOMO-1 viab,MITF inhib,Shh pathway inh
COc1ccc(S(=O)(=O)N(C)CC(=O)NC2CCCC2)cc1Cl,-2,8,-11,x
COc1ccc(CC(=O)Nc2cccc(-c3nnc(-c4ccc(C)cc4)o3)c2)cc1OC,1,122*,101*,x
C[C@H]1CN([C@@H](C)CO)C(=O)c2cc(NC(=O)CCN3CCOCC3)ccc2O[C@H]1CN(C)Cc1ccc(C(F)(F)F)cc1,-2,19,-10,7
Cc1ccc(S(=O)(=O)Nc2cccc3c2O[C@@H](CN(C)Cc2ccncc2)[C@@H](C)CN([C@H](C)CO)C3=O)cc1,1,5,-4,2
COc1ccc(CN(C)C[C@@H]2Oc3c(NS(=O)(=O)c4c(C)noc4C)cccc3C(=O)N([C@@H](C)CO)C[C@@H]2C)cc1,1,24,0,-13
C[C@@H]1CN([C@@H](C)CO)C(=O)c2cccc(NC(=O)Nc3ccc(F)cc3)c2O[C@H]1CN(C)Cc1ccc(C(=O)Nc2ccccc2N)cc1,-6,125*,8,x
O=C1c2ccccc2-c2c(NCCc3ccccc3)c(=O)[nH]c3cccc1c23,-3,115*,31,45
O=C(Nc1cccnc1)C1CC(c2cccc(Br)c2)=NO1 (stereo unspecified),1,12,34,x
O=C(CCCCCN1C(=O)c2cccc3cccc(c23)C1=O)NO,-20,97*,71,91*
C[C@@H]1CN([C@@H](C)CO)C(=O)c2cc(NC(=O)Nc3ccccc3)ccc2O[C@@H]1CN(C)Cc1ccc(C(=O)Nc2ccccc2N)cc1,-3,111*,28,x
Cc1cc(C)nc(N(C#N)C(C(=O)c2ccccc2)c2ccccc2)n1 (stereo unspecified),x,110*,2,x
N#Cc1cc2c(nc1SCCS(=O)(=O)c1nc3ccccc3s1)CCCC2,-9,112*,-12,x
CCc1ccc(NS(=O)(=O)c2ccc(OC)cc2)cc1,3,113*,16,-17
C[C@@H]1CN([C@@H](C)CO)C(=O)c2cccc(NC(=O)C3CCCCC3)c2O[C@H]1CN(C)Cc1ccc(Oc2ccccc2)cc1,-5,120*,77,-21
C[C@@H]1CN([C@H](C)CO)C(=O)Cc2cc(NS(=O)(=O)c3ccc(F)cc3)ccc2O[C@H]1CN(C)CC1CC1,1,18,0,-50
C[C@H]1CN([C@@H](C)CO)C(=O)c2cccc(NC(=O)c3ccc(-c4nccs4)cc3)c2O[C@@H]1CN(C)C,x,0,10,20
COc1cc2c(cc1NC(=O)COc1ccc(Br)cc1Cl)oc1ccccc12,0,128*,-4,x
C[C@@H]1CN([C@@H](C)CO)C(=O)Cc2cc(NC(=O)CCC(F)(F)F)ccc2O[C@@H]1CN(C)S(=O)(=O)c1ccc(F)cc1,0,24,7,-18
Cc1cc(C)c2nc(-c3ccc(F)cc3)cc(C(=O)NCc3ccco3)c2c1,-10,27,5,x
C[C@@H]1CN([C@@H](C)CO)C(=O)c2cc(NC(=O)Nc3ccc(C(F)(F)F)cc3)ccc2O[C@H]1CN(C)Cc1ccc(Cl)c(Cl)c1,-4,115*,27,27
C[C@@H]1CN([C@H](C)CO)C(=O)c2cccc(NC(=O)c3ccc(-c4nccs4)cc3)c2O[C@@H]1CN(C)CC1CCCCC1,0,2,-9,-4
COc1ccccc1OCC(=O)Nc1cccc(-c2nnc(-c3ccccc3)o2)c1,1,-19,-99,x
CC(Oc1ccc(Br)cc1)C(=O)Nc1ccccc1[N+](=O)[O-] (stereo unspecified),-1,-14,-12,x
CN1CCN(CCCN2c3ccccc3Sc3ccc(Cl)cc32)CC1,x,106*!,4,75*!
C[C@@H]1CN([C@@H](C)CO)C(=O)c2cc(NC(=O)c3ccncc3)ccc2O[C@@H]1CN(C)S(=O)(=O)c1ccccc1,1,22,-3,-1
SMILES,PD-1 reversal,NOMO-1 viab,MITF inhib,Shh pathway inh
C[C@H](CO)N1C[C@H](C)[C@H](CN(C)S(=O)(=O)c2ccc(Cl)cc2)Oc2c(NC(=O)c3nc4ccccc4s3)cccc2C1=O,-1,93*,20,3
C[C@@H]1CN([C@@H](C)CO)C(=O)c2cccc(NC(=O)C3CC3)c2O[C@H]1CN(C)S(=O)(=O)c1ccc(F)cc1,x,-3,-6,31
C[C@@H]1CCCCO[C@@H](CN(C)S(=O)(=O)c2ccc(Cl)cc2)[C@@H](C)CN([C@H](C)CO)C(=O)c2cc(NS(=O)(=O)c3ccc(F)cc3)ccc2O1,x,103*,48,25
Cc1noc(C)c1NC(=O)Nc1ccc2c(c1)C(=O)N([C@@H](C)CO)C[C@@H](C)[C@H](CN(C)Cc1ccc(Cl)c(Cl)c1)O2,1,37,10,x
C[C@@H]1CN([C@H](C)CO)C(=O)Cc2cc(NC(=O)Cc3cn(C)c4ccccc34)ccc2O[C@H]1CN(C)C(=O)Nc1ccc(C(F)(F)F)cc1,-2,25,22,83*
COc1ccc(NC(=O)Nc2ccc3c(c2)CC(=O)N([C@H](C)CO)C[C@H](C)[C@H](CN(C)C(=O)Nc2ccc4c(c2)OCO4)O3)cc1,x,1,-2,-13
COc1ccc(CN(C)C[C@H]2Oc3ccc(NS(=O)(=O)c4ccccc4)cc3C(=O)N([C@@H](C)CO)C[C@@H]2C)cc1,-4,11,-8,x
C[C@H]1CN([C@@H](C)CO)C(=O)c2cc(NC(=O)Nc3ccc(C(F)(F)F)cc3)ccc2O[C@@H]1CN(C)Cc1ccc(Cl)c(Cl)c1,-6,117*,18,x
C[C@H](CO)N1C[C@H](C)[C@H](CN(C)Cc2ccc(C(=O)Nc3ccccc3N)cc2)Oc2ccc(NC(=O)Nc3ccc(C(F)(F)F)cc3)cc2C1=O,2,46,-2,x
CC1=C(C(=O)Nc2ccccc2)C(c2ccccc2)NC(=O)N1 (stereo unspecified),1,12,3,x
C[C@H]1CN([C@@H](C)CO)C(=O)c2cccc(NC(=O)NC3CCCCC3)c2O[C@H]1CN(C)S(=O)(=O)c1ccc(Cl)cc1,-7,98*,63,112*
O=C(CC1c2ccccc2Oc2ccccc21)Nc1ccc(Cc2ccncc2)cc1,-4,135*,60,x
C[C@@H]1CN([C@H](C)CO)C(=O)Cc2cc(NC(=O)Cc3cn(C)c4ccccc34)ccc2O[C@H]1CN(C)Cc1ccccc1,x,27,19,-31
O=C(NCCCn1ccnc1)C1CC(c2cccc(Br)c2)=NO1 (stereo unspecified),-2,18,27,x
C[C@@H]1CN([C@@H](C)CO)C(=O)Cc2cc(NC(=O)Nc3ccc(C(F)(F)F)cc3)ccc2O[C@@H]1CN(C)S(=O)(=O)c1ccccc1,-5,112*,44,-43
Cc1oc2cc(OC(C)C)ccc2c(=O)c1-c1ccc2c(c1)OCCO2,0,-12,-21,-14
C[C@@H]1CCCCO[C@H](CN(C)Cc2ccc3c(c2)OCO3)[C@@H](C)CN([C@H](C)CO)C(=O)c2cc(NC(=O)Nc3ccc4c(c3)OCO4)ccc2O1,x,33,-4,x
COc1ccc(CN(C)C[C@@H]2Oc3ccc(NC(=O)Nc4ccc(C(F)(F)F)cc4)cc3C(=O)N([C@H](C)CO)C[C@@H]2C)cc1,-3,114*,7,10
CC(C)OC(=O)CCN1C(=O)/C(=C/c2ccccc2)SC1=S,-2,40,-5,25
Cc1cccc(C(=O)NN(c2ccccc2)c2ccccc2)c1,0,59,3,95*

# From PubChem
